Test results from PubChem BioAssay AID893 (National Center for Advancing Translational Sciences (NCATS), 2007).
Hit rate of the full screen: of about 75,000 compounds, about 5,700 (7.6%) were called active. Another 7% or so got no clear call; they are omitted. Calls come from the whole dose curve; as a rule, active = well fitted inhibition curve with a large enough effect; inconclusive = small, poorly fitted or top-dose-only effect; inactive = no such curve, though single readings can be large or run the other way. This excerpt belongs to a sample that is enriched for actives.
% is set by controls: 0 for no effect and ±100 for the full control effect; potency is the fitted concentration of half-maximal effect.
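Note: the protocol describes HADH2 (HSD17B10) and not the HSD17B4 of the title; nearly all actives have a fitted effect of over 70% in size.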

Each compound was assayed against 3-hydroxyacyl-CoA dehydrogenase type-2 (Homo sapiens) (UniProt Q99714) (assay: qHTS Assay for Inhibitors of HSD17B4, hydroxysteroid (17-beta) dehydrogenase 4). Conditions: recombinant HSD17B10, NADH fluorescence kinetic; series mostly up to 57.1 µM; activity change, negative = inhibition: at the top concentration.
Excerpt: Assay Overview: NIH Molecular Libraries Screening Centers Network [MLSCN] NIH Chemical Genomics Center [NCGC] Structural Genomics Consortium [SGC] Grant number: None HADH2: Hydroxyacyl-Coenzyme A dehydrogenase, type II, was supplied by researchers at the Structural Genomics Consortium, Oxford University lab (PI Udo Oppermann). The mitochondrial enzyme 17-hydroxysteroid dehydrogenase type 10 (HSD17-10) previously classified as type II hydroxyacyl-CoA dehydrogenase (HADH2) catalyzes the NAD+ dependent oxidation of a variety of substrates including acyl-CoAs, androgens and neurosteroids as well as bile acids(Shafqat N, Marschall HU, Filling C, et al. Biochemical Journal. 2003;376(Pt 1):49-60). […] The enzyme was produced by E.coli fermentation as His-tagged recombinant for the purpose of X-ray structure determination, and had been mass-spectrometry characterized. Inhibition of HADH2 activity was screened by utilizing beta-hydroxybutyryl coenzyme A as an electron donor and NAD+ as an electron acceptor/cofactor. An increase in the fluorescence intensity due to conversion of NAD+ to NADH was used to measure the enzyme activity.
Assay Protocol: Buffer: 100 mM Tris-HCl pH 9.0, containing 0.01 % Tween-20. Reagents/Controls: Buffer in columns 3 and 4 as negative control (no enzyme). Substrate/cofactor solution: 1 mM NAD+ and 90 uM beta-hydroxybutyryl coenzyme A (Sigma-Aldrich, St. Louis, MO) final concentrations dispensed throughout the plate. Enzyme: 20 nM HADH2 final concentration in columns 1, 2, 5-48. Column 1 is neutral (100% activity). Column 2 contained titration of apomorphine (Sigma-Aldrich, A 4393, PubChem CID 2215, top concentration 500 uM, then 1:2 dilution in duplicate) Assay Steps: Three uL of enzyme were dispensed to 1536-well Greiner black solid bottom plates. Compounds and controls (23 nL) were transferred via Kalypsys PinTool. The plates were incubated for 15 min at room temperature, and then 1 uL of substrate/cofactor solution was added to start the reaction. The plates were immediately transferred to and read every 30 seconds for 4 min on ViewLux High-throughput CCD imager (Perkin-Elmer) using 360 nm excitation and 450 nm emission fluorescence protocol. The fluorescence intensity difference between the last and the first time points was used to compute reaction progress.
For `Cc1cccc2c3c(ccc12)C1=C(C(=O)C3=O)C(C)CO1` (centres undefined), the Potency was 20 µM (active). `Clc1ccccc1` was tested, and the “activity change, negative = inhibition” value was 6% (inactive). In the case of `CCC(C)C(=O)O[C@@H]1C[C@@]2(C)C(c3ccoc3)OC(=O)CC23OC2(C)O[C@@]14[C@@]1(C)C(CC(=O)OC)C5(C)CC1(O)C(O)(C5OC(=O)C1(C)OC1C)C(OC(C)=O)[C@@]34O2` (some centres undefined), the “activity change, negative = inhibition” value is reported as -2.26% (inactive). With `CCOC(=O)c1c(N)n(Cc2ccccc2)c2nc3ccccc3nc12` the Potency was 15.8 µM (active). In the case of `N[C@H](C(=O)O)c1cc(=O)[nH]o1`, the “activity change, negative = inhibition” value is reported as 7.3% (inactive). In the case of `C[C@H](CCC(=O)O)[C@H]1CC[C@@H]2[C@H]3CC[C@H]4C[C@H](O)CC[C@@]4(C)[C@@H]3CC[C@@]21C`, the activity change, negative = inhibition is reported as -3.04% [at 11.4 µM] (inactive). In the case of `c1ccc(CCCCN2CCC(c3ccccc3)CC2)cc1`, the “activity change, negative = inhibition” value is reported as 16.3% (inactive). With `CC(=O)c1c(O)c(C)c(O)c(Cc2c(O)c3c(c(C(=O)/C=C\c4ccccc4)c2O)OC(C)(C)C=C3)c1O` the Potency was 31.6 µM (active). In the case of `O=C(c1cc2nc(-c3ccccc3)cc(-c3ccccc3)n2n1)N1CCC2(CC1)OCCO2`, the Potency is reported as 31.6 µM (active). For `C[C@@]12CCC3C(CC[C@@H]4CC(O)CC[C@@]34C)C1CCC2O` (some centres undefined), the “activity change, negative = inhibition” value was 18.2% (inactive). `Cc1cccc(-n2c(C)nc3cc(C(=O)N4CCC5(CC4)OCCO5)ccc32)c1` was tested, and the “activity change, negative = inhibition” value was 1.46% (inactive). `ClC(Cl)=C(Cl)C(Cl)=C(Cl)Cl` was tested, and the “activity change, negative = inhibition” value was -3.33% (inactive). In the case of `CCN(CC)CCOC(=O)c1cc2cc(COC)ccc2o1`, the Potency is reported as 25.1 µM (active). For `CCN1C[C@@]2(COC)CC[C@H](OC)[C@]34[C@@H]1[C@]1(OCO[C@@]15C[C@@H](OC)C1C[C@H]3[C@H]5[C@@H]1OC)[C@H](O)[C@@H]24`, the “activity change, negative = inhibition” value was 1.24% [at 25.6 µM] (inactive). `NC(=O)c1ccc(OC[C@H](O)CN2CC=C(c3ccc(F)cc3)CC2)cc1` was tested, and the “activity change, negative = inhibition” value was -5.72% (inactive). `C=CCSSCC=C` was tested, and the “activity change, negative = inhibition” value was -26.5% (inactive). In the case of `COc1ccc(C2Oc3c(I)c(OC)cc(OC)c3CC2O)cc1OC` (centres undefined), the “activity change, negative = inhibition” value is reported as 5.5% (inactive). For `NCC[Se][Se]CCN`, the Potency was 0.794 µM (active). With `Cc1ccc(S(=O)(=O)O[C@H]2CN3CCC2CC3)cc1` the activity change, negative = inhibition was 7.71% [at 11.4 µM] (inactive). For `COc1cc(C[C@H](C)N)c(OC)cc1I`, the Potency was “inactive”. With `CCN1C[C@]2(COC)C(O)C[C@H](OC)[C@@]34C5C[C@]6(O)C(OC)C(O)[C@](OC(C)=O)(C5C6OC(=O)c5ccccc5)C(C(OC)C23)C14` (some centres undefined) the “activity change, negative = inhibition” value was -0.738% (inactive). In the case of `Fc1ccc(C(OCCN2CCN(C/C=C\c3ccccc3)CC2)c2ccc(F)cc2)cc1`, the “activity change, negative = inhibition” value is reported as -28.1% (inactive). For `CN1C2CC3CC1C(O3)C2O` (centres undefined), the “activity change, negative = inhibition” value was -2.94% (inactive). With `CC(C)CC(C)Nc1ccc(Nc2ccccc2)cc1` (centres undefined) the “activity change, negative = inhibition” value was 4.48% (inactive). In the case of `O=C(c1cc(-c2ccncc2)nc2ccccc12)N1CCC2(CC1)OCCO2`, the “activity change, negative = inhibition” value is reported as -5.09% (inactive). For `CN(C)C1C(=O)C(C(N)=O)=C(O)[C@@]2(O)C(=O)C3=C(O)c4c(O)cccc4[C@@](C)(O)C3C[C@@H]12` (some centres undefined), the “activity change, negative = inhibition” value was -4.77% (inactive). With `CS(=N)(=O)CC[C@H](N)P(=O)(O)O` (some centres undefined) the activity change, negative = inhibition was -1.1% [at 11.4 µM] (inactive). With `CC(C)(c1ccc(OC[C@@H]2CO2)cc1)c1ccc(OC[C@H]2CO2)cc1` the “activity change, negative = inhibition” value was 12.8% (inactive). For `CC(C)(C)[C@]1(O)C[C@@H]2OC(=O)C[C@@]23C(=O)O[C@@H]2OC(=O)[C@H](O)[C@]213`, the “activity change, negative = inhibition” value was -0.128% (inactive). For `N#Cc1c(Cl)c(Cl)c(Cl)c(C#N)c1Cl`, the “activity change, negative = inhibition” value was -6.99% (inactive). In the case of `CCOC(=O)c1c(-c2ccccc2)oc2ccc(OC(=O)N(C)C)cc12`, the Potency is reported as 31.6 µM (active). With `C[C@H]1CC[C@@]2(NC1)O[C@@H]1C[C@H]3[C@@H]4CC=C5C[C@@H](O)CC[C@]5(C)[C@@H]4CC[C@]3(C)[C@@H]1[C@@H]2C` the “activity change, negative = inhibition” value was -1.17% [at 25.6 µM] (inactive). `c1ccc(N2CC[C@@]3(CCCNC3)C2)nc1` was tested, and the Potency was 31.6 µM (active). With `CC[C@@H]1CN2CC[C@@H]1C[C@H]2[C@H](O)c1ccnc2ccc(OC)cc12` the Potency was 25.1 µM (active). `N[C@H](Cc1o[nH]c(=O)c1Cl)C(=O)O` was tested, and the “activity change, negative = inhibition” value was -8.9% (inactive). For `CNC(C)[C@@H](O)c1ccccc1` (some centres undefined), the “activity change, negative = inhibition” value was 1.74% (inactive). In the case of `CC[C@@](O)(C(=O)O)c1cc2n(c(=O)c1CO)Cc1cc3ccccc3nc1-2`, the Potency is reported as 3.16 µM (active). `CC(C)(C)C(O)(CCc1ccc(Cl)cc1)Cn1cncn1` (centres undefined) was tested, and the “activity change, negative = inhibition” value was -7.7% (inactive). In the case of `CCNC[C@H](O)c1cccc(O)c1`, the “activity change, negative = inhibition” value is reported as 2.58% [at 25.6 µM] (inactive). For `N#CCCCl`, the Potency was “inactive”. In the case of `O=C1C2(Cl)C3(Cl)C4(Cl)C(Cl)(Cl)C5(Cl)C3(Cl)C1(Cl)C5(Cl)C24Cl` (centres undefined), the Potency is reported as “inactive”. For `CN1[C@@H]2CC[C@H]1CC(NC(=O)c1nn(C)c3ccccc13)C2` (some centres undefined), the Potency was 20 µM (active). With `COC1CC(OC2CC[C@@]3(C=O)C4CC[C@]5(C)C(C6=CC(=O)OC6)CC[C@@]5(O)C4CC[C@]3(O)C2)OC(C)C1O` (some centres undefined) the “activity change, negative = inhibition” value was -1.56% (inactive). `O=C(NCC(c1cccnc1)N1CCN(c2ccccc2)CC1)Oc1ccccc1` (centres undefined) was tested, and the “activity change, negative = inhibition” value was 10.2% (inactive). In the case of `CC(=O)OC1C2CCC3C1(CC(O)[C@@]1(O)[C@@H](CC(O)C1(C)C)[C@]3(C)O)C[C@@]2(C)O` (some centres undefined), the “activity change, negative = inhibition” value is reported as 0.525% (inactive). For `CCCCN1C2CCC1CC(OC(c1ccc(F)cc1)c1ccc(F)cc1)C2` (centres undefined), the “activity change, negative = inhibition” value was 4.31% (inactive). In the case of `CCCCC#N`, the “activity change, negative = inhibition” value is reported as 5.1% (inactive). For `Cc1cccc([C@H](C)c2cnc[nH]2)c1C`, the “activity change, negative = inhibition” value was 2.33% (inactive). In the case of `c1csc(CN2CCCC3(CCNCC3)C2)n1`, the “activity change, negative = inhibition” value is reported as 5.71% (inactive). With `CC1=CC(=O)C2=C(C)C[C@H](O)[C@H]3[C@H](C)C(=O)O[C@@H]3C12` (some centres undefined) the “activity change, negative = inhibition” value was 5.49% (inactive). With `CC(C)(Cc1c[nH]c2ccc(Cl)cc12)NCCOc1ccccc1OCC1CC1` the “activity change, negative = inhibition” value was 3.59% (inactive). `COc1cc2c(cc1OC)[C@@H]1C(=O)c3ccc(O)c(CC=C(C)C)c3OC1CO2` (some centres undefined) was tested, and the “activity change, negative = inhibition” value was 4.75% (inactive). In the case of `c1ccc(CN2CC[C@@]3(CCCNC3)C2)cc1`, the “activity change, negative = inhibition” value is reported as -6.63% (inactive). In the case of `C[C@@]12CC[C@H](O)C[C@@H]1CC[C@@H]1[C@@H]2CC[C@@]2(C)[C@@H](C3=CC(=O)OC3)[C@H](O)C[C@]12O`, the activity change, negative = inhibition is reported as 5.61% [at 11.4 µM] (inactive).
